Compounds with a hit are over-represented: about 19% of the library has one in this group of screens.
HT1080 IDH1KD tx – kills HT-1080 cells with IDH1 knockdown | HT-1080 IDH1 knockdown viability, ATP luminescence, 48 h | Potency, µM (series often up to 46.1 µM), hits mostly cytotoxic | 360,000 tested, 2% active | AID 686971
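CellTiter-Glo luminescence after 48 h compound exposure at 37 degrees C of IDH1-knockdown HT-1080 cells in 5% FBS RPMI. %Activity scaled between DMSO wells and cell-free media wells, with curves fitted and assigned curve classes.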
HT1080NT lethal – kills 2HG-producing HT-1080-NT fibrosarcoma cells | Potency, µM (titrated, usually from 46.1 µM), most hits filed as cytotoxic | HT-1080-NT fibrosarcoma viability, CellTiter-Glo ATP luminescence, 48 h | 360,000 tested, 1.6% active;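 also: NT is the 2HG producing partner of a matched IDH1 knockdown line; nearly all actives have a fitted effect of over 55% in size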
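Compounds were tested in concentration-response format on HT-1080-NT cells for 48 hours at 37 degrees C. Cell viability came from CellTiter-Glo luminescence; curves were classified by r2, response magnitude and activity.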
KB-3-1 tox – KB-3-1 parental cell cytotoxicity; Potency, µM (titrated, usually from 46.1 µM), actives largely listed as cytotoxic; 400,000 tested, 1.4% active; KB-3-1 viability, CellTiter-Glo ATP luminescence, 72 h; AID 1347075; also: nearly all actives have a fitted effect of over 60% in size
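Cells are dispensed, compounds pinned in, plates held at 37 °C for 72 h, then CellTiter-Glo is added and luminescence read after 10 minutes. Cell line: parental KB-3-1 in phenol-red-free DMEM, 10% FBS.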
KB-V1 cytotox – KB-V1 MDR subline cytotoxicity. KB-V1 MDR cells viability, CellTiter-Glo, 72 h. Potency, µM (top dose mostly 46.1 µM), actives largely listed as cytotoxic. 400,000 tested, 3.4% active. AID 1347076; also: nearly all actives have a fitted effect of over 60% in size
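Readout: CellTiter-Glo luminescence, 10 min after addition. Cells: KB-V1 MDR subline, 72 h at 37 degrees C with compound. Analysis: corrected, normalized data fitted to concentration-effect curves.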
TDP1 cell noCPT – qHTS for Inhibitors of human tyrosyl-DNA phosphodiesterase 1 (TDP1): qHTS in cells in absence of CPT. DT40 Tdp1-/- hTDP1 cells, no CPT, ATP luminescence, 48 h. 420,000 tested, 15% active. Potency, µM (series often up to 46.2 µM), most hits filed as inhibitors; also: nearly all actives have a fitted effect of over 55% in size
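Camptothecin absent (DMSO only). Human TDP1-complemented DT40 knockout cells, 400 cells/well, 37 °C for minimum 48 hr; ATP measured via CellTiter-Glo, 30 min dark incubation, luminescence.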
DT40 TDP1 CPT – growth inhibition of DT40 Tdp1-/-;hTDP1 cells with camptothecin (screen for TDP1 inhibitors). chicken DT40 Tdp1-/-;hTDP1 cells + 20 nM CPT, ATP luminescence, 48 h. Potency, µM (top dose mostly 46.2 µM), actives largely listed as inhibitors. 420,000 tested, 12% active; also: nearly all actives have a fitted effect of over 55% in size
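Chicken DT40 Tdp1-/- cells stably complemented with human TDP1 were seeded at 400 cells/well in medium containing 20 nM camptothecin, exposed to pin-transferred compounds, and grown at 37 °C for at least 48 hr. Viability was read as ATP luminescence.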
A number is an active result; i = inactive; ? = inconclusive; nt = no result given; [ ] = another dose, or the depositor's remark. Calls follow the shape of the dose curve; as a rule, active = well fitted curve in the direction sought with a large enough effect; inconclusive = small, poorly fitted or top-dose-only effect, or another doubt; inactive = no such curve, though single readings can be large; an effect the other way counts as inactive or inconclusive.

SMILES	HT1080 IDH1KD tx	HT1080NT lethal	KB-3-1 tox	KB-V1 cytotox	TDP1 cell noCPT	DT40 TDP1 CPT
CC1CCCC(C)N1C(=O)CSCc1ccc(Cl)cc1 (centres undefined)	i	i	?	18µM	i	i
COc1ccc(S(=O)(=O)NN=C2CCCC2)cc1	i	i	i	i	i	i
CC(=O)Nc1ccc(-c2ccnc3c2CC(C(=O)Nc2cccc(OC(F)(F)F)c2)O3)cc1 (centres undefined)	?	?	?	?	18.4µM	20.6µM
COc1cccc(NC(=O)CN(C)C(=O)c2ccc3ccccc3c2)c1	i	i	i	21µM	i	i
Cc1cc(Cl)ccc1OCC(=O)NCC1Cc2cc(-c3cnccn3)ccc2O1 (centres undefined)	nt	nt	nt	nt	i	i
CC[C@H]1OC(=O)[C@H](C)[C@@H](O[C@H]2C[C@@](C)(OC)[C@@H](O)[C@H](C)O2)[C@H](C)[C@@H](O[C@@H]2O[C@H](C)C[C@H](N(C)C)[C@H]2O)[C@](C)(O)C[C@@H](C)[C@@H]2N[C@@H](COCCOC)O[C@@H]([C@H]2C)[C@]1(C)O	nt	nt	nt	nt	i	i
C=CCn1c(CCNC(=O)c2ccc(Cl)c(Cl)c2)nnc1SCCOc1ccc(OC)cc1	?	?	i	5.2µM	26µM	?
Cc1cc(Cl)ccc1C(O)c1ncc(-c2ccccc2Cl)[nH]1 (centres undefined)	?	?	i	i	?	21µM
CCOC(=O)/C(C#N)=C/c1cc2ccccc2nc1Cl	?	i	i	i	4µM	2.8µM
COc1cc(-c2cc(=O)c3c(O)c(OC)c(OC)cc3o2)cc(OC)c1O	?	?	i	i	?	16µM
COc1cc(NS(=O)(=O)c2ccc(C)cc2)c2c(c1N)C(=O)c1ccccc1C2=O	i	i	i	i	i	i
COc1ccccc1C(=O)NCCN1CCCC1	i	i	i	i	i	i
COc1ccc(NC(=O)C[C@H]2C(=O)N(c3ccc(Br)cc3)C[C@@H]2C)cc1	i	i	?	?	?	?
Cc1cc(NNC(=O)c2cccc(C(F)(F)F)c2)nc2c1c(C)nn2C	?	?	i	?	5.8µM	10µM
CCOc1ccc(-c2cc(NC(=O)c3cccc(Cl)c3)c(C(=O)OC)s2)cc1	nt	nt	i	i	i	i
CC(C)COc1ccc(CSCCNC(=S)Nc2ccccc2)cc1	?	?	i	26µM	15µM	?
CCc1nc2c(OCc3ccccc3)cccn2c1N(C)C(=O)Nc1ccccc1OC	i	i	i	i	?	?
CN(C(=O)c1cccc(NC(=O)Cc2ccc(NC(=O)C3CCN(C(=O)C4CC4)CC3)cc2)c1)C1CCCCC1	i	i	i	i	i	i
Cc1ccc(-n2nnc(-c3nc(-c4cccs4)no3)c2N)c(C)c1	nt	nt	nt	nt	i	i
CCOc1ccc(-c2cnc(NCc3ccc(C(F)(F)F)cc3)n2C)cc1	nt	nt	nt	nt	5.8µM	5.2µM
COc1ccc(NC(=O)CNC(=O)c2nn(-c3ccc(OC)c(Cl)c3)c(=O)c3ccccc23)c(OC)c1	i	i	i	?	16µM	?
S=C(Nc1ccc(Oc2ccc(NC(=S)NC3CCCCC3)cc2)cc1)NC1CCCCC1	i	i	?	16µM	?	?
CN1CCN(c2ncncc2-c2cccnc2)CC1	nt	nt	nt	nt	i	?
CCC(CC)c1nn2c(=O)cc(COc3ccc(NC(=O)c4ccccc4Cl)cc3)nc2s1	nt	nt	i	?	2.31µM	?
Cc1ccc(S(=O)(=O)N2[C@@H](c3ccc(Cl)cc3)C(C(=O)O)=CC[C@H]2c2cccc(Cl)c2)cc1	i	i	i	?	i	i
SMILES	HT1080 IDH1KD tx	HT1080NT lethal	KB-3-1 tox	KB-V1 cytotox	TDP1 cell noCPT	DT40 TDP1 CPT
N#CCCN(C(=O)COC(=O)CCc1c[nH]c2ccccc12)c1ccccc1	i	i	i	i	i	i
NS(=O)(=O)c1ccc(CCNC(=O)c2ccc3c(c2)OCCO3)cc1	i	i	i	i	i	i
COC(=O)c1[nH]c2ccc(F)cc2c1NC(=O)CCN1CCN(Cc2ccc3c(c2)OCO3)CC1	i	i	i	?	21µM	16µM
COc1ccc(CNC(=O)C2=C(C)C(=O)OC23CCCCC3)cc1	nt	nt	nt	nt	i	i
CCCCn1c(N)c(N(CCOC)C(=O)COC(=O)COc2c(C)cc(C)cc2C)c(=O)[nH]c1=O	i	i	i	i	i	i
Cc1cc(=O)n(CC(=O)NCc2ccc(OC(C)C)cc2)c2c1c(C)nn2-c1cccc(F)c1	nt	nt	i	i	?	i
CC(C)(C)NC(=O)CCN(/N=C/c1ccc([N+](=O)[O-])o1)C1=NS(=O)(=O)c2ccccc21	?	?	18µM	i	15µM	18µM
COc1cccc(NS(=O)(=O)c2cc3c4c(c2)C(C)C(=O)N4CCC3)c1 (centres undefined)	nt	nt	i	i	?	?
NS(=O)(=O)c1ccc(NC(=O)Nc2ccc3c(c2)OCO3)cc1	?	i	i	?	i	i
CC(=O)Nc1sc(N/N=C\c2ccccc2)nc1-c1cccs1	i	i	i	i	?	i
COc1ccc(/C=N/Nc2c(Cl)cc(Cl)cc2Cl)cc1CN1CCOCC1	i	i	i	i	15µM	16µM
COc1cccc(NC(=O)c2ncc(Cl)c(Cl)c2Cl)c1	?	?	?	i	5.2µM	7.3µM
O=C(NC(c1ccc(Cl)cc1)c1cc(Cl)c2cccnc2c1O)c1cccnc1 (centres undefined)	3.3µM	?	?	?	4.1µM	5.2µM
COc1cc2c(cc1OC)C1C(=O)c3ccc4c(c3OC1CO2)C=CC(C)(C)O4 (centres undefined)	nt	nt	nt	nt	0.065µM	0.082µM
CCCCOc1cccc(C(=O)N(Cc2cccs2)c2ccc(OC)cc2)c1	nt	nt	nt	nt	6.51µM	?
COc1cccc(OCc2nc3ccccc3n2Cc2ccccc2C)c1	nt	nt	i	i	11.6µM	20.6µM
COc1ccc(CCNC(=O)CCSc2nc(-c3ccco3)cc(C(F)(F)F)n2)cc1OC	i	i	i	?	16.4µM	14.6µM
CC(C)COc1cccc(C(=O)N(CC(=O)Nc2ccccc2C(F)(F)F)Cc2ccco2)c1	i	i	i	i	18µM	?
COc1cccc(CC(=O)N(CCC2=CCCCC2)c2c(N)n(Cc3ccccc3)c(=O)[nH]c2=O)c1	i	i	i	i	?	i
O=C(NC(C(=O)c1ccccc1)N1CCCCCC1)c1ccco1 (centres undefined)	i	i	i	i	20.6µM	23.1µM
CC(C)(C)OC(=O)N/N=C\c1ccc([N+](=O)[O-])s1	i	i	i	i	?	i
CCCC(C)c1nc(C(N)=O)c2[nH]c(=O)n(-c3ccc(OC)c(OC)c3)c2n1 (centres undefined)	i	i	i	5.8µM	i	i
Cc1cc(CN2CCN(CCC#N)CC2)c(O)c(C2(C)CCCCC2)c1	i	i	i	i	20.6µM	16.4µM
O=C(NC1CCCC1)C1C(c2ccccc2)=Nc2ccccc2N1C(=O)c1cc(Cl)cc(Cl)c1 (centres undefined)	i	i	?	?	29.1µM	18.4µM
